According to PubChem BioAssay (Tox21):
Inconclusive results are not listed. Activity calls are given as the source filed them. Unless noted, calls come from the whole dose curve; as a rule, active = well fitted curve in the direction sought with a large enough effect in the repeat runs; inconclusive = weak or mixed curves; inactive = no such curve, though single readings can be large; an effect the other way counts as inactive or inconclusive.

How the values were obtained:
[1] = qHTS assay to identify small molecule agonists of the hypoxia (HIF-1) signaling pathway - cell viability counter screen (AID 1224844; calls by dose curve; note: nearly all actives have a fitted effect of over 50% in size; note: potency is the fitted concentration of half-maximal effect)
Procedure, shortened: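 CellTiter-Glo luminescence read-out, 30 min RT, taken in the same wells as the beta-lactamase HRE reporter assay; HRE-bla ME-180 cells, 0.5% dialyzed FBS, 17 hr compound treatment at 37C, 5% CO2.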

[2] = qHTS assay to identify small molecule agonists of H2AX (AID 1224845; active = well fitted activation curve with a large enough effect in the signal ratio in the repeat runs, not every such curve was filed as active; the % refers to the signal ratio; note: potency is the fitted concentration of half-maximal effect)
Procedure, shortened: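 Wild-type CHO-K1 cells plated overnight, then exposed 3 hr at 37C to compounds at 15 concentrations (0.76% DMSO). Lysed, then HTRF anti-pH2AX(S139)-cryptate/anti-H2AX-d2 detection after 24 hr at room temperature; emissions 665 and 620 nm.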

[3] = qHTS assay to identify small molecule agonists of H2AX - cell viability counter screen (AID 1224847; calls by dose curve; note: top concentration of the series differs between compounds; nearly all actives have a fitted effect of over 30% in size)
Procedure, shortened: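 Compounds tested at 15 concentrations were incubated 3 hr at 37C with wild-type CHO-K1 cells; cellular ATP-based luminescence (CellTiter-Glo) indicated viability.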

[4] = qHTS assay to identify small molecule antagonists of the estrogen related receptor (ERR) signaling pathway from Tox21 library (AID 1224848); note: nearly all actives have a fitted effect of over 50% in size
Procedure, shortened: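 Tox21 10K compounds in DMSO tested for ERR pathway antagonism in NTP's ERR cell line; 18 h, 37 C exposure; ONE-Glo luminescence.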

[5] = qHTS assay to identify small molecule agonists of the estrogen related receptor (ERR) signaling pathway from Tox21 library (AID 1224849; calls by dose curve; note: nearly all actives have a fitted effect of over 15% in size); settings: ERR reporter cell line, ONE-Glo luciferase, 18 h; at 92.4 µM (top of the series) unless noted
Procedure, shortened: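 Luminescence readout (ONE-Glo, 30 min RT) after 18 h compound exposure at 37 C of NTP-supplied ERR reporter cells; cells were plated 6 h before compound addition by pin tool.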

[6] = qHTS RealTime-Glo MT Cell Viability Assay in HepG2 cells - 24 hour (AID 1224867); note: nearly all actives have a fitted effect of over 50% in size
Procedure, shortened: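 qHTS, HepG2, 600 cells/well, RealTime-Glo (NanoLuc + prosubstrate) added with cells; 5 h preincubation; DMSO compound addition; 37 C; luminescence at 0/8/16/24/32/40 h.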

[7] = qHTS RealTime-Glo MT Cell Viability Assay in HEK293 cells - 32 hour (AID 1224868); note: nearly all actives have a fitted effect of over 50% in size; note: potency is the fitted concentration of half-maximal effect; for activity change, negative = cytotoxic: top concentration of the series differs between compounds
Procedure, shortened: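 Assay medium contained NanoLuc luciferase plus cell-permeant prosubstrate, added with HEK293 cells at 600 cells/well. After 5 h at 37 C/5% CO2 compounds were added; plates stayed at 37 C for 40 h with serial luminescence reads.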

[8] = A CellTox Green Cytotoxicity Assay to monitor cytotoxicity in HEK293 cells - 0 hour (AID 1224869); note: nearly all actives have a fitted effect of over 50% in size
Procedure, shortened: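 Read-out: fluorescence of a cell-impermeant cyanine dye staining DNA of dead cells, proportional to cytotoxicity. HEK293, 600 cells/well with reagent, compound (23 nL DMSO) added after 5 h; reads at 0, 8, 16, 24, 32, 40 h.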

[9] = qHTS RealTime-Glo MT Cell Viability Assay in HepG2 cells - 40 hour (AID 1224870); note: nearly all actives have a fitted effect of over 50% in size
Procedure, shortened: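 HepG2 cells mixed with RealTime-Glo MT reagents (NanoLuc plus cell-permeant prosubstrate) were seeded at 600 cells/well, incubated 5 h at 37 C/5% CO2, then pinned with compounds in DMSO; nonlytic luminescence tracked viability during 40 h treatment.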
% is set by controls: 0 for no effect and ±100 for the full control effect.

COc1ccccc1N1CCN(CCCNc2cc(=O)n(C)c(=O)n2C)CC1
inactive: Potency [1] | Potency [2] | Potency [3] | Potency [4] | activity change, positive = activation [5] 3.63% [at 42.5 µM] | Potency [6] | Potency [7] | Potency [8] | Potency [9]

CCCCCCCCCCCCOCCOS(=O)(=O)O
active: Potency [1] 43.6 µM
inactive: Potency [2] | Potency [3] | activity change, positive = activation [5] -29.3% | Potency [6] | Potency [8] | Potency [9]

CCCCOc1cc(C(=O)NCCN(CC)CC)c2ccccc2n1
active: Potency [7] 21.3 µM
inactive: Potency [1] | Potency [2] | Potency [3] | Potency [6] | Potency [8] | Potency [9]

OCc1ccccc1O
inactive: Potency [1] | Potency [2] | Potency [3] | Potency [6] | Potency [7] | Potency [8] | Potency [9]

CC(=O)OC(C)OC(C)=O
inactive: Potency [1] | Potency [2] | Potency [3] | Potency [6] | Potency [7] | Potency [8] | Potency [9]

CN(C)CCOc1ccccc1Cc1ccccc1
inactive: Potency [1] | Potency [2] | Potency [3] | Potency [4] | activity change, positive = activation [5] 6.12% [at 42.5 µM] | Potency [6] | Potency [8] | Potency [9]

FC(F)(F)C(Cl)(Cl)Cl
inactive: Potency [1] | Potency [2] | Potency [3] | Potency [6] | Potency [7] | Potency [8] | Potency [9]

O=c1[nH]c(=O)n([C@H]2C[C@H](O)[C@@H](CO)O2)cc1C(F)(F)F
active: Potency [2] 0.196 µM
inactive: Potency [1] | Potency [3] | activity change, positive = activation [5] -26.8% [at 42.5 µM] | Potency [6] | Potency [7] | Potency [8] | Potency [9]

CC(C)NCC(O)COc1ccc(CCOCC2CC2)cc1 (configuration not stated)
inactive: Potency [1] | Potency [2] | Potency [3] | Potency [6] | Potency [7] | Potency [8] | Potency [9]

COC(=O)c1ccc2cc(C(=O)OC)ccc2c1
inactive: activity change, negative = cytotoxicity [1] 1.66% [at 15.8 µM] | activation (H2AX phosphorylation) [2] 0.148% [at 31.6 µM] | activity change, negative = cytotoxicity [3] 2.5% [at 31.6 µM] | activity, negative = inhibition [4] 23.9% [at 19 µM] | activity change, negative = cytotoxicity [6] 2.88% [at 15.8 µM] | activity change, negative = cytotoxic [7] -1.06% [at 15.8 µM] | cytotoxicity [8] 2.02% [at 15.8 µM] | activity change, negative = cytotoxic [9] -0.864% [at 15.8 µM]

Cc1ccccc1C(=O)Nc1ccc(C(=O)N2CCCC(O)c3cc(Cl)ccc32)c(C)c1 (configuration not stated)
inactive: Potency [1] | Potency [2] | Potency [3] | activity change, positive = activation [5] -27% [at 42.5 µM] | Potency [6] | Potency [8] | Potency [9]

C=CCc1cc(OC)c(O)c(C(=O)NCCO)c1
inactive: Potency [1] | Potency [2] | Potency [3] | Potency [6] | Potency [7] | Potency [8] | Potency [9]

CC(C)(CO)[C@@H](O)C(=O)NCCC(=O)O
inactive: Potency [1] | Potency [2] | Potency [3] | Potency [4] | activity change, positive = activation [5] 7.16% | Potency [6] | Potency [7] | Potency [8] | Potency [9]

CN1CCN(C2=Nc3cc(F)ccc3Cc3ccccc32)CC1
inactive: Potency [1] | Potency [2] | Potency [3] | Potency [4] | activity change, positive = activation [5] 0.425% [at 42.5 µM] | Potency [6] | Potency [8] | Potency [9]

CN1[C@@H]2CC[C@H]1CC(OC(=O)c1c[nH]c3ccccc13)C2 (some centres not stated)
inactive: Potency [1] | Potency [2] | Potency [3] | Potency [6] | Potency [7] | Potency [8] | Potency [9]

CCCCCCCCCC/C=C/C#N
inactive: Potency [1] | Potency [2] | Potency [3] | Potency [4] | activity change, positive = activation [5] -1.03% | Potency [6] | Potency [8] | Potency [9]

Oc1ccccc1F
inactive: Potency [1] | Potency [2] | Potency [3] | Potency [6] | Potency [7] | Potency [8] | Potency [9]

CC(C)C1=CC2=CC[C@@H]3[C@](C)(CCC[C@@]3(C)C(=O)O)[C@H]2CC1
active: Potency [1] 43.6 µM
inactive: Potency [2] | Potency [3] | activity change, positive = activation [5] -16.7% | Potency [6] | Potency [7] | Potency [8] | Potency [9]

Cc1ccc(C(C)C)cc1O
inactive: Potency [1] | Potency [2] | Potency [3] | Potency [6] | Potency [7] | Potency [8] | Potency [9]

C=O
inactive: Potency [1] | Potency [2] | Potency [3] | Potency [4] | activity change, positive = activation [5] 0.267% | Potency [6] | Potency [8] | Potency [9]

CCCCC(CC)COC(=O)COc1cc(Cl)c(Cl)cc1Cl (configuration not stated)
inactive: Potency [1] | Potency [2] | Potency [3] | Potency [6] | Potency [7] | Potency [8] | Potency [9]

CCC(=O)c1ccc2c(c1)N(CCCN(C)C)c1ccccc1S2
inactive: Potency [1] | Potency [2] | Potency [3] | Potency [6] | Potency [8] | Potency [9]
active: Potency [7] 16.9 µM

COC(=O)C(C)O (configuration not stated)
inactive: Potency [1] | Potency [2] | Potency [3] | Potency [6] | Potency [7] | Potency [8] | Potency [9]

Cc1cc(NS(=O)(=O)c2ccc(N)cc2)nc(C)n1
inactive: Potency [1] | Potency [2] | Potency [3] | Potency [6] | Potency [7] | Potency [8] | Potency [9]

c1ccc(CN(CC2=NCCN2)c2ccccc2)cc1
inactive: Potency [1] | Potency [2] | Potency [3] | Potency [4] | activity change, positive = activation [5] -0.231% [at 42.5 µM] | Potency [6] | Potency [7] | Potency [8] | Potency [9]

CC(Oc1c(Cl)cccc1Cl)C1=NCCN1 (configuration not stated)
inactive: Potency [1] | Potency [2] | Potency [3] | Potency [4] | activity change, positive = activation [5] -3.99% [at 42.5 µM] | Potency [6] | Potency [7] | Potency [8] | Potency [9]
